The values that follow come from PubChem BioAssay.

The structures appear in SMILES notation.

This test is described as follows: basal RPMI8226 mitochondrial membrane potential changes, profiling panel, cell-based, JC-1 fluorescence, 24 h, 100 nL compound (AID 1169). Note: test concentration not given here. The note with it: RPMI8226 myeloma, JC-1 mitochondrial potential fluorescence, higher = more signal.
`COc1ccc(C(=O)Nc2cccc(CN3C(=O)[C@]4(O[C@H](CCn5cc(CCO)nn5)[C@@H]([Si](C)(C)c5ccc(OC)cc5)[C@@H]4C)c4ccccc43)c2)cc1`: the z-score was -0.46. `COC(=O)c1c2oc(c1C(=O)OC)C(=O)N[C@@H](C(C)C)Cn1cc(nn1)C1(CCCCC1)NC(=O)N[C@H](CO)CC2` came in with a z-score of -0.159.

Turning to `O=C1NC(=O)C2C1C=CC(C(O)c1ccc(-c3ccccc3)s1)N2Nc1ccc(Cl)cc1Cl` (centres undefined), the z-score was -0.983. With `CCOC(=O)C[C@H]1[C@H](OC(=O)c2ccc(-c3ccccc3)cc2)[C@@H](NC(=O)c2ccccc2)c2cc(OCCCO)ccc2N1C(=O)Cc1ccc(OC)cc1` the figure was 0.157; with `COC(=O)[C@@]1(Cc2ccc(OC)cc2)[C@H]2c3cc(C(=O)N4CCCC4)n(CCCNc4ncc(C(F)(F)F)cc4Cl)c3C[C@H]2CN1C(=O)c1ccccc1`, -0.873. Compound `CC(=CC1CCCCC1)[C@@H](NC(=O)c1cccnc1)c1ccc(-c2ccccc2)cc1` returned a z-score of 0.597.

Compound `C=CCC(OC(C)=O)[C@@H]1[C@@H](N(Cc2ccc(-c3cccc(C(F)(F)F)c3)o2)C(=O)Cc2ccc(OC)cc2)c2cc(OCCCO)ccc2N1C(=O)c1ccc2ccccc2c1` (some centres undefined) showed a z-score of -0.442. With `CCOC(=O)C1=CC[C@@H](c2ccccc2)N(S(=O)(=O)c2ccc(C)cc2)[C@H]1c1ccc(CC)cc1` the figure was -0.27. Compound `O=c1cccc(-c2ccccc2Cl)o1` gave a z-score of -0.103. `CCCCC(=C=CC[C@H](O)c1cccc(OCCO)c1)C[C@H](O)c1ccccn1` displayed a z-score of 0.0444. With `COc1ccc([Si](C)(C)[C@@H]2[C@@H](CC(=O)N3CCC[C@H]3CO)O[C@]3(C(=O)N(Cc4cccc(I)c4)c4ccccc43)[C@H]2C)cc1` the figure was -1.08; with `COC(=O)[C@@]1(Cc2ccccc2)[C@H]2c3cc(C(=O)N4CCCC4)n(Cc4c(CO)[nH]cc(C)c4=O)c3C[C@H]2CN1C(=O)c1ccccc1`, -0.797; with `CCOc1cc(C(O)C2C=CC3C(=O)N(c4ccccc4)C(=O)C3N2Nc2ccc(C(C)C)cc2)ccc1O` (centres undefined), 0.41. `CN(C)CCCCCCNC(=O)[C@@H]1C[C@@H]2C(=O)N3CCC[C@H]3C(=O)N2[C@@H]1c1ccc(O)cc1`: the z-score was -0.689. `CCC(CC)C(O)C1C=CC2C(=O)N(c3ccccc3)C(=O)C2N1Nc1ccccc1` (centres undefined) yielded a z-score of 0.0116. With `COC(=O)[C@@]1(Cc2ccc(OC)cc2)[C@H]2c3cc(C(=O)N4CCCC4)n(Cc4nc5ccccc5[nH]4)c3C[C@H]2CN1C(=O)c1ccccc1` the figure was -0.764; with `O=C1O[C@@H](c2ccccc2)[C@@H](c2ccccc2)N2[C@@H](c3ccc(OCCO)cc3)[C@]3(C(=O)Nc4ccc(C#CC5=CCCCC5)cc43)[C@@H](C(=O)N3CCCCCCC3)[C@H]12`, -0.831; with `O=C(O)[C@@]1(CCS(=O)(=O)c2ccccc2)N=C(c2ccc(OCCCO)cc2)O[C@H]1c1ccccc1`, -0.178. `C=CCNC(=O)[C@@H]1[C@H]2C(=O)O[C@H](c3ccccc3)[C@H](c3ccccc3)N2[C@H](c2ccc(OCCO)cc2)[C@@]12C(=O)N(C(=O)OCCOC)c1ccc(C#CCC(C(=O)OC)C(=O)OC)cc12`: the z-score was -0.799.

With `[N-]=[N+]=Nc1ccccc1C[C@@]1(C(=O)N2CCCCC2)N=C(c2ccc(OCCCO)cc2)O[C@@H]1c1ccccc1`, the z-score is -1.19. The compound `CC(=O)n1cc(C(O)C2C=CC3C(=O)NC(=O)C3N2Nc2ccccn2)c2ccccc21` (centres undefined) came in with a z-score of 0.634.

For the compound `O=C1OCCC=C[C@H]2OC34C=CCN(c5ccc(Cl)cc5)C(=O)[C@H]3N(CCCO)C(=O)[C@@H]4C12` (some centres undefined), the z-score was -0.21.

In turn, `CC(c1ccccc1)C(O)C1C=CC2C(=O)N(c3ccccc3)C(=O)C2N1Nc1ccccc1` (centres undefined) registered a z-score of -0.814. Turning to `CCOC(=O)C[C@H]1[C@H](OC(=O)c2ccc(-c3ccccc3)cc2)[C@@H](NC(=O)c2ccccc2)c2cc(OCCCO)ccc2N1C(=O)c1ccc2ccccc2n1`, the z-score is 0.939. The compound `CCCCN1CC=CC23O[C@@H]4C=CCOC(=O)[C@@H]4[C@H]2C(=O)N(CCCCCCO)[C@@H]3C1=O` (some centres undefined) came in with a z-score of 0.76. `COc1ccc(-c2cc3c(c(Cc4ccccc4)n2)[Si](C(C)C)(C(C)C)OC3)cn1` returned a z-score of -0.346.

For `COc1cc2c(cc1O)C(c1cccs1)N(Cc1ccc([N+](=O)[O-])o1)CC2` (centres undefined), the z-score is -0.185.

Regarding `[N-]=[N+]=NCc1ccccc1[C@@H]1OC(c2ccc(OCCCO)cc2)=N[C@]1(CCS(=O)(=O)c1ccccc1)C(=O)N1CCCCC1`, the z-score is -0.653. Regarding `CC(C)OC(=O)C=C1C[C@@H](c2cccc(Cl)c2)O[C@@H](c2cccc(Cl)c2)O1`, the z-score was determined as 0.0432.
